Laboratory results taken from PubChem BioAssay (EPA / NIEHS).
Several values for one entry are separate records, joined by “and”; a condition that tells them apart may be missing. Equal values may be shown once. Inconclusive results are not listed. Some structures have more than one record in an assay (separate samples or runs), and their calls can disagree. Activity calls are given as the source filed them. How the source made its calls, unless noted: active means hit-call score of the fitted dose curve at least 0.9, where 1 is the maximum; inactive means score below 0.9.

Tests used:
[1] = target: Estrogen-related receptor gamma (Homo sapiens) (UniProt P62508); assay: ATG_ERRg_TRANS: Attagene TRANS-FACTORIAL HepG2 Assay for human Estrogen-Related Receptor gamma (ERRg) (AID 2282977; active means hit-call score of the fitted dose curve at least 0.9, where 1 is the maximum;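 further: hits increase reporter signal over DMSO so potencies reflect activators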); settings: HepG2 Attagene TRANS reporter, ERRg transactivation
How it was run: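 Transfect HepG2 with multiple GAL4-UAS reporter transcription units; dose chemicals 24 h; isolate RNA, reverse-transcribe with oligo(dT), PCR-amplify, label with 6-FAM, digest with HpaI; size fragments by capillary electrophoresis. DMSO serves as negative control.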

[2] = target: Glucocorticoid receptor (Homo sapiens) (UniProt P04150); assay: ATG_GR_TRANS: Attagene TRANS-FACTORIAL HepG2 Assay for human Glucocorticoid Receptor (GR) (AID 2282978; active means hit-call score of the fitted dose curve at least 0.9, where 1 is the maximum;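 further: activators score as hits since higher reporter transcript over DMSO is fitted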); settings: HepG2 Attagene TRANS GR reporter, mRNA transcription
How it was run: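 Measurement of GAL4-UAS-driven reporter mRNA in human HepG2 liver cells 24 h post-dosing, using RT-PCR with fluorescent labelling and capillary electrophoresis; the transfected constructs report exogenous NR-GAL4 chimera activity, fitted upward against DMSO.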

[3] = target: Bile acid receptor (Homo sapiens) (UniProt Q96RI1); assay: ATG_FXR_TRANS: Attagene TRANS-FACTORIAL HepG2 Assay for Farnesoid X Receptor (FXR) (AID 2282979; active means hit-call score of the fitted dose curve at least 0.9, where 1 is the maximum;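 further: hits raise reporter mRNA above DMSO so AC50 marks FXR activation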); settings: HepG2 Attagene TRANS FXR-GAL4 reporter transcription
How it was run: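 HepG2 cells were transiently transfected with GAL4-UAS reporters driven by chimeric NR-Gal4 proteins and dosed for 24 h. Reporter mRNA was quantified by RT-PCR, fluorescent labelling, HpaI digestion and capillary electrophoresis, with gain of signal scored versus DMSO.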

[4] = target: Oxysterols receptor LXR-alpha (Homo sapiens) (UniProt Q13133); assay: ATG_LXRa_TRANS: Attagene TRANS-FACTORIAL HepG2 Assay for human Liver X Receptor alpha (LXRa) (AID 2282980; active means hit-call score of the fitted dose curve at least 0.9, where 1 is the maximum); settings: HepG2 Attagene TRANS reporter, LXRa transactivation
How it was run: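 HepG2 cells transiently transfected with GAL4-UAS reporter units for chimeric NR-Gal4 proteins, exposed to chemicals for 24 h. Reporter mRNA quantified by RT-PCR and capillary electrophoresis; gain of signal fitted relative to DMSO.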

[5] = target: Hepatocyte nuclear factor 4-alpha (Homo sapiens) (UniProt P41235); assay: ATG_HNF4a_TRANS: Attagene TRANS-FACTORIAL HepG2 Assay for human Hepatocyte Nuclear Factor 4 alpha (HNF4a) (AID 2282982; active means hit-call score of the fitted dose curve at least 0.9, where 1 is the maximum); settings: HepG2 HNF4a transactivation reporter, mRNA readout
How it was run: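 HepG2 cells transiently transfected with HNF4a-Gal4 chimera and GAL4-UAS reporter units, dosed for 24 h. Reporter mRNA measured by RT-PCR, fluorescent primer extension and capillary electrophoresis; gain-of-signal fitted relative to DMSO.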

[6] = ATG_M_06_TRANS: Attagene TRANS-FACTORIAL HepG2 Assay for M06 Transcription Factor (Internal Marker) (AID 2282983; active means hit-call score of the fitted dose curve at least 0.9, where 1 is the maximum;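 further: reporter transcript level by RT-PCR then capillary electrophoresis fluorescence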); settings: HepG2 Attagene TRANS M06 internal marker reporter
How it was run: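 HepG2 cells transiently transfected with GAL4-UAS multiple reporter units, dosed 24 h. Reporter RNA reverse-transcribed, PCR-amplified, 6-FAM-labeled, HpaI-digested and quantified by capillary electrophoresis; this internal-marker signal fitted upward relative to DMSO.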

[7] = ATG_M_32_TRANS: Attagene TRANS-FACTORIAL HepG2 Assay for M32 Transcription Factor (Internal Marker) (AID 2282984; active means hit-call score of the fitted dose curve at least 0.9, where 1 is the maximum;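 further: transcript level of a background control reporter unit measured by RT-PCR and capillary electrophoresis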); settings: HepG2 Attagene TRANS M32 internal marker reporter
How it was run: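 HepG2 cells transiently transfected with GAL4-UAS reporter units, dosed for 24 hours. Reporter mRNA quantified by RT-PCR, 6-FAM labelling, HpaI digestion and capillary electrophoresis; internal-marker signal fitted upward relative to DMSO.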

[8] = target: Transcriptional activator Myb (Homo sapiens) (UniProt P10242); assay: ATG_Myb_CIS: Attagene CIS-FACTORIAL HepG2 Assay for human Myeloblastosis (Myb) Proto-Oncogene Transcription Factor (AID 2282986); settings: HepG2 Attagene CIS-FACTORIAL Myb reporter transcription; actives raise or lower the signal
How it was run: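 Fluorescence signals from capillary electrophoresis of RT-PCR-amplified reporter cDNA give the read-out. Cells: HepG2 transfected with multiple cis-regulated reporter units. Exposure lasts 24 hours; DMSO defines baseline for gain or loss of signal.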

[9] = target: Nuclear respiratory factor 1 (Homo sapiens) (UniProt Q16656); assay: ATG_NRF1_CIS: Attagene CIS-FACTORIAL HepG2 Assay for human Nuclear Respiratory Factor 1 (NRF1) Orphan Gene (AID 2282987); settings: HepG2 NRF1 cis-element reporter, Attagene multiplex; actives raise or lower the signal
How it was run: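 Transcriptional reporter readout, one component of a 52-endpoint multiplexed HepG2 panel. Exposure 24 h; mRNA detected via RT-PCR and fluorescent capillary electrophoresis; fitting in both directions against DMSO.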

[10] = ATG_NFI_CIS: Attagene CIS-FACTORIAL HepG2 Assay for human Nuclear Factor I (NFI) (AID 2282989); settings: HepG2 cis-regulatory reporter, NFI response element transcription; actives raise or lower the signal
How it was run: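 After transient transfection of HepG2 with cis-promoter reporter constructs and 24 h dosing, RNA is reverse-transcribed, amplified, 6-FAM end-labelled and HpaI-digested before capillary analysis. Bidirectional curve fitting against DMSO.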

[11] = target: Myc proto-oncogene protein (Homo sapiens) (UniProt P01106); assay: ATG_Myc_CIS: Attagene CIS-FACTORIAL HepG2 Assay for human Myelocytomatosis (Myc) Proto-Oncogene Transcription Factor (AID 2282990); settings: HepG2, Attagene cis-reporter transcription factor activity; actives raise or lower the signal
How it was run: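 Read-out: fluorescent reporter mRNA fragments resolved by capillary electrophoresis after RT-PCR. Human HepG2 liver cells carried transfected cis-element reporter units and were dosed for 24 h. Gain or loss of signal fitted relative to DMSO baseline.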

[12] = ATG_NF_kB_CIS: Attagene CIS-FACTORIAL HepG2 Assay for human Nuclear Factor Kappa B (NF-kB) (AID 2282991); settings: HepG2 Attagene cis-factorial NF-kB reporter mRNA; actives raise or lower the signal
How it was run: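 HepG2, transient multi-reporter transfection, cis promoter elements (endogenous TFs). 24 h exposure. Total RNA → RT → PCR → 6-FAM label → HpaI → CE. Gain/loss vs DMSO.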

[13] = ATG_NRF2_ARE_CIS: Attagene CIS-FACTORIAL HepG2 Assay for human Nuclear Factor Erythroid 2 Related Factor 2 (NFR2) response to Antioxidant Response Elements (ARE) (AID 2282992); settings: HepG2 Attagene ARE/NRF2 reporter, transcription factor activity; actives raise or lower the signal
How it was run: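 HepG2 cells transiently transfected with multiplexed cis-regulated reporter transcription units measure endogenous transcription factor activity. Reporter mRNA at 24 h is quantified by RT-PCR, fluorescent labelling and capillary electrophoresis, with bidirectional fitting relative to DMSO.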

[14] = ATG_Oct_MLP_CIS: Attagene CIS-FACTORIAL HepG2 Assay for human Octamer-Binding Transcription Factor (Oct) (AID 2282993); settings: HepG2 Attagene cis-factorial Oct reporter, mRNA; actives raise or lower the signal
How it was run: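 Cells of the HepG2 line express promoter-controlled reporter sequences whose mRNA levels, after 24 h treatment, are measured by RT-PCR and capillary electrophoresis. Increases and decreases are scored relative to DMSO.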

[15] = target: Cellular tumor antigen p53 (Homo sapiens) (UniProt P04637); assay: ATG_p53_CIS: Attagene CIS-FACTORIAL HepG2 Assay for human p53 Transcription Factor (AID 2282994); settings: HepG2 p53 cis-element reporter, Attagene mRNA; actives raise or lower the signal
How it was run: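 HepG2 cells transiently transfected with multiplexed cis-regulated reporter transcription units read endogenous TF activity. After 24 h compound exposure, reporter mRNA was quantified by RT-PCR, fluorescent labelling, HpaI digestion and capillary electrophoresis; bidirectional fits versus DMSO baseline.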

[16] = target: Oxysterols receptor LXR-beta (Homo sapiens) (UniProt P55055); assay: ATG_LXRb_TRANS: Attagene TRANS-FACTORIAL HepG2 Assay for human Liver X Receptor beta (LXRb) (AID 2282981; active means hit-call score of the fitted dose curve at least 0.9, where 1 is the maximum); settings: HepG2 Attagene TRANS GAL4-LXRb reporter, mRNA
How it was run: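 HepG2 cells transiently transfected with GAL4-UAS reporter units for chimeric NR-Gal4 proteins, dosed for 24 h. Reporter transcripts measured by RT-PCR and capillary electrophoresis; gain-of-signal fitting relative to DMSO.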

[17] = target: Nuclear receptor subfamily 4 group A member 2 (Homo sapiens) (UniProt P43354); assay: ATG_NURR1_TRANS: Attagene TRANS-FACTORIAL HepG2 Assay for human Nuclear Receptor Related Protein 1 (NURR1) (AID 2282985; active means hit-call score of the fitted dose curve at least 0.9, where 1 is the maximum); settings: HepG2 Attagene TRANS reporter, mRNA readout
How it was run: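 HepG2 cells transiently transfected with NURR1-Gal4 chimera and GAL4-UAS reporter units; after 24 hr compound exposure, reporter mRNA quantified by RT-PCR and capillary electrophoresis; gain of signal fitted against DMSO.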

[18] = BSK_3C_TissueFactor: BioMAP Diversity Plus: 3C Assay for Tissue Factor Biomarker Activity (AID 2282997); settings: BioMAP 3C HUVEC, tissue factor biomarker readout; actives raise or lower the signal
How it was run: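 HUVEC were treated 24 h, then surface tissue factor measured by ELISA and fitted bidirectionally against DMSO. Parallel SRB total-protein staining assessed overt cytotoxicity at the same time point.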

[19] = BSK_3C_uPAR: BioMAP Diversity Plus: 3C Assay for Urokinase-type plasminogen activator receptor (uPAR) Biomarker Activity (AID 2282998); settings: BioMAP 3C HUVEC, uPAR biomarker ELISA; actives raise or lower the signal
How it was run: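 Endothelial primary cells of human umbilical vein origin received test chemical; 24 h later uPAR was assayed by ELISA. Fitting was bidirectional, DMSO as negative control.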

[20] = BSK_3C_VCAM1: BioMAP Diversity Plus: 3C Assay for Vascular cell adhesion molecule 1 (VCAM1) Biomarker Activity (AID 2282999); settings: BioMAP 3C HUVEC, VCAM1 ELISA, cytokine-stimulated; actives raise or lower the signal
How it was run: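 Human umbilical vein endothelial cells (3C system), biomarker read by ELISA 24 h after dosing; bidirectional fit against DMSO baseline. Cytotoxicity tracked by SRB total-protein staining in parallel cultures at biomarker time.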

Measured: AC50

Sequence of Glucocorticoid receptor (Homo sapiens) (P04150 whole entry, looked up, the tested form may be a part): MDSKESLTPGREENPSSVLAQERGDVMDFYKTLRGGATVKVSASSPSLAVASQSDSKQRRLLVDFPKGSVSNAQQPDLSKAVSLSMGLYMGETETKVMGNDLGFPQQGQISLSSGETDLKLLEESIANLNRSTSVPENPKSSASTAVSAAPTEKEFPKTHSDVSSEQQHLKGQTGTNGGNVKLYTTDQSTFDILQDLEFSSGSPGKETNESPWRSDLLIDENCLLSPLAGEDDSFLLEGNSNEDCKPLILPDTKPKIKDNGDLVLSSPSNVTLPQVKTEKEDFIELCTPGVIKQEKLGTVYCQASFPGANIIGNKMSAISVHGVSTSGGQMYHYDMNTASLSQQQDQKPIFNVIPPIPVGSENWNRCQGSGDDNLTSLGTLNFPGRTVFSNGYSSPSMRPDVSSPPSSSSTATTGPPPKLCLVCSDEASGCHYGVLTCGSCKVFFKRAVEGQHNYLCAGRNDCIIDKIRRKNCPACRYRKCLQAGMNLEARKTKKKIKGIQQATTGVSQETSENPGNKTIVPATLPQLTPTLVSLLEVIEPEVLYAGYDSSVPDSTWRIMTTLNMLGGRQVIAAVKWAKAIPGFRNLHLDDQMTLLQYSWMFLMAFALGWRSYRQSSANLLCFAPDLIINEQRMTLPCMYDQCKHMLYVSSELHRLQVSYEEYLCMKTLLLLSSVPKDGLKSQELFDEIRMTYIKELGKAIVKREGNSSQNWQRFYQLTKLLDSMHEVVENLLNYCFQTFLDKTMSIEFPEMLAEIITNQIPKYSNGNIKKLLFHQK
Sequence of Myc proto-oncogene protein (Homo sapiens) (P01106 whole entry, looked up, the tested form may be a part): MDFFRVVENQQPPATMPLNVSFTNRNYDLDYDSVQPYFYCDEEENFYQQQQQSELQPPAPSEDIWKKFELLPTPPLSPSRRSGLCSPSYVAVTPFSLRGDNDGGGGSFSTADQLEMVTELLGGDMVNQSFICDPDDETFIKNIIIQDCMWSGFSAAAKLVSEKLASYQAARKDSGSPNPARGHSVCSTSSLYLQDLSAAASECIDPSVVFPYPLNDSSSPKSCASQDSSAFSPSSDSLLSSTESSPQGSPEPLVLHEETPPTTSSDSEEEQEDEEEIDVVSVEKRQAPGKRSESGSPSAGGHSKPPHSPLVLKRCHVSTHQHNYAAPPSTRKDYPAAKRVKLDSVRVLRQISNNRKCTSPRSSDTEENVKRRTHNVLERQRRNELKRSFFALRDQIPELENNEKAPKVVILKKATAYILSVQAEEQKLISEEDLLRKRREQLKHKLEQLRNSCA
Sequence of Cellular tumor antigen p53 (Homo sapiens) (P04637 whole entry, looked up): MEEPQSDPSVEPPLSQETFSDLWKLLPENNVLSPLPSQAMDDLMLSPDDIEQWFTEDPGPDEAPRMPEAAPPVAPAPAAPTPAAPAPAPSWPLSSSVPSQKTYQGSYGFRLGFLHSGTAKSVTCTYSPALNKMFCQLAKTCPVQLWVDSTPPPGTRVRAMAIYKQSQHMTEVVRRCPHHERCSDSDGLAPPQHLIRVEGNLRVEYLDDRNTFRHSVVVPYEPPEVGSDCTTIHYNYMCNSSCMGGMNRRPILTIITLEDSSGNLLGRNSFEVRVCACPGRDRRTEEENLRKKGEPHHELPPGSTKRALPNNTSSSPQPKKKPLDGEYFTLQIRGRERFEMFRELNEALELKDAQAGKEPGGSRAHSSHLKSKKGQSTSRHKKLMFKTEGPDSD
Sequence of Estrogen-related receptor gamma (Homo sapiens) (P62508 whole entry, looked up, the tested form may be a part): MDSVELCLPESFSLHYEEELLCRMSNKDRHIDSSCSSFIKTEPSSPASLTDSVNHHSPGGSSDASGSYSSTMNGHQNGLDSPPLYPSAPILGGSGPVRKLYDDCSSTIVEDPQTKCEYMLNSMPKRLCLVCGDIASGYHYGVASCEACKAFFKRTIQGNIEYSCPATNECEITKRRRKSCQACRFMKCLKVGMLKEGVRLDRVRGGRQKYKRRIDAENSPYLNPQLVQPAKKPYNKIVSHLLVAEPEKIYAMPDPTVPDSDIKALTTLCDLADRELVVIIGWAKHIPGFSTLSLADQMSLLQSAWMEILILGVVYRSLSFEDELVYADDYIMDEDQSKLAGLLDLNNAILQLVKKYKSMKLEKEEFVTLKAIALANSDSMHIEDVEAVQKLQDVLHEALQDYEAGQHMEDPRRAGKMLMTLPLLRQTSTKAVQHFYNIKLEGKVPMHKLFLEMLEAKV
Sequence of Oxysterols receptor LXR-alpha (Homo sapiens) (Q13133 whole entry, looked up, the tested form may be a part): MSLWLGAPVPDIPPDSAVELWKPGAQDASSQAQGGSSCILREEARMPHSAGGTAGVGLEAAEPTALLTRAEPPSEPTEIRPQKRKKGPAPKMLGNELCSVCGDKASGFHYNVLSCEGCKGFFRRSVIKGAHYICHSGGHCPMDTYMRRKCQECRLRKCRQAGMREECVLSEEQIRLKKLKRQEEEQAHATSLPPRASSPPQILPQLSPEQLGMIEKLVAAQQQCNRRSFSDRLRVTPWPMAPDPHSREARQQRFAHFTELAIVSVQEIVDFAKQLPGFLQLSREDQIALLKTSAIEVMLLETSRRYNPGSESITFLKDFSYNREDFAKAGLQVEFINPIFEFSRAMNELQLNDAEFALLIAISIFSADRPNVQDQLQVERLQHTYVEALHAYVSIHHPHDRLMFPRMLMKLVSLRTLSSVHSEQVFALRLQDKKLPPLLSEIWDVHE
Sequence of Oxysterols receptor LXR-beta (Homo sapiens) (P55055 whole entry, looked up, the tested form may be a part): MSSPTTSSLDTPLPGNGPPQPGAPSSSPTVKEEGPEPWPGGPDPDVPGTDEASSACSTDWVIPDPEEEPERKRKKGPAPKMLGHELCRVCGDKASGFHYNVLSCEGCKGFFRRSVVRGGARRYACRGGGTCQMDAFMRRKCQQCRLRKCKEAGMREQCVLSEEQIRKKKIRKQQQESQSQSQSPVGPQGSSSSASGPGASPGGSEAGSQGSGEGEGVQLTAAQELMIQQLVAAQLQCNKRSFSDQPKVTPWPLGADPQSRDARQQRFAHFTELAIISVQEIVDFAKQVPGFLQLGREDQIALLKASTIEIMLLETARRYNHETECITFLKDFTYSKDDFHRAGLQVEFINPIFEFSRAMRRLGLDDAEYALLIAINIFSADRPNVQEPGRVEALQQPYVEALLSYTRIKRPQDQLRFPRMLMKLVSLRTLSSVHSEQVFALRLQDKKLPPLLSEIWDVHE
Sequence of Nuclear receptor subfamily 4 group A member 2 (Homo sapiens) (P43354 whole entry, looked up, the tested form may be a part): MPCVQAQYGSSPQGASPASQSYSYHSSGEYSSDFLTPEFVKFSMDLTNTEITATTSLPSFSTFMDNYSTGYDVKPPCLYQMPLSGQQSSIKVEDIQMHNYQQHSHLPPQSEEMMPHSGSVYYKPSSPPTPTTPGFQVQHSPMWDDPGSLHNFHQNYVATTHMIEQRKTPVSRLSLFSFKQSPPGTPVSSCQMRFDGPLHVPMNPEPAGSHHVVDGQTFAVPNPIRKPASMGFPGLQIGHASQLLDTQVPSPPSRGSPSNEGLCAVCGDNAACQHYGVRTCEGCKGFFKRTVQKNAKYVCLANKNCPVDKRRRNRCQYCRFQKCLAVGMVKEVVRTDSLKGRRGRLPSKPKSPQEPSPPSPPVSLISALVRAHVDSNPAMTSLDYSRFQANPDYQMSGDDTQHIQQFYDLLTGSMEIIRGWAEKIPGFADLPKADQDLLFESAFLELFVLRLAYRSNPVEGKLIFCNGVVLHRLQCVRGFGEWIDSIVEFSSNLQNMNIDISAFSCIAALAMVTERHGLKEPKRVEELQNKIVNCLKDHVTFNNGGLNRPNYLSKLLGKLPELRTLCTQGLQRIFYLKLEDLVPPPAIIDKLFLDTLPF
Sequence of Transcriptional activator Myb (Homo sapiens) (P10242 whole entry, looked up): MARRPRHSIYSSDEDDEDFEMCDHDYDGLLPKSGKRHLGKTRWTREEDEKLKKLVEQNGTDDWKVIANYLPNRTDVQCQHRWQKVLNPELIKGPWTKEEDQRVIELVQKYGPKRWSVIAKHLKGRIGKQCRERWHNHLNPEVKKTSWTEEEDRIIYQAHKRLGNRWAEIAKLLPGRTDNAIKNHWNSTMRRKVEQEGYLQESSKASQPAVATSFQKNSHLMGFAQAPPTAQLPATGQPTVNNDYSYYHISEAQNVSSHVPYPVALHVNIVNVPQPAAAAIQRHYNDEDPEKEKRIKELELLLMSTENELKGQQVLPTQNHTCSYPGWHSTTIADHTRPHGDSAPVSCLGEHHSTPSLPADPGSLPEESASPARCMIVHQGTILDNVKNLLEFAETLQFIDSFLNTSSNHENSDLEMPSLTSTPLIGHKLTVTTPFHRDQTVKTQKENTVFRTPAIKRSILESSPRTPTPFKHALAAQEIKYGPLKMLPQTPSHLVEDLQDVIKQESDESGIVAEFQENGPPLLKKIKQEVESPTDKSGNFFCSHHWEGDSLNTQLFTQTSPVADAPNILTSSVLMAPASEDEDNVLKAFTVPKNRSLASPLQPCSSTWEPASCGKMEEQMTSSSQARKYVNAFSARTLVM
Sequence of Nuclear respiratory factor 1 (Homo sapiens) (Q16656 whole entry, looked up): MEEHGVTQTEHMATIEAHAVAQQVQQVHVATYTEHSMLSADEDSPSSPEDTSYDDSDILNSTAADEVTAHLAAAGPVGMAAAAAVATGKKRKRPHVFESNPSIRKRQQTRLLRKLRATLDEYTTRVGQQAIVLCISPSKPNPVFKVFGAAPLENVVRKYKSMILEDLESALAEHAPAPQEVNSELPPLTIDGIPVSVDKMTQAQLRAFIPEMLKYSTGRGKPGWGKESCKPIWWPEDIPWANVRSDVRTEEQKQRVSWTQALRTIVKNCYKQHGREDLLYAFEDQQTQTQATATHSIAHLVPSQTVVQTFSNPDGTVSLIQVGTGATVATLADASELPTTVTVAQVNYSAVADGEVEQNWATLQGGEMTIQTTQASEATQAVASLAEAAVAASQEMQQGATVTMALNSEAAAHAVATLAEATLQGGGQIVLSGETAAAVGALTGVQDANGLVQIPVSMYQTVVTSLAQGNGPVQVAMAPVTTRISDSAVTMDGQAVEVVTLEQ

c1ccc(B(c2ccccc2)c2ccccc2)cc1
active: [10] 26.7 µM | [13] 33.9 µM | [14] 43.3 µM
not listed: [16] | [17] | [18] | [19] | [20]
inactive: all other assays above

[Co]
not listed: [2] | [5] | [6] | [10] | [18] | [19] | [20]
inactive: all other assays above

Cc1ccc(S(=O)(=O)NCl)cc1
not listed: [3] | [7] | [12] | [16] | [18] | [19] | [20]
inactive: all other assays above

O=S(=O)(OCC(F)F)C(F)(F)F
not listed: [5] | [7] | [11]
inactive: all other assays above

C#C[C@]1(O)CC[C@H]2[C@@H]3CCc4cc(OC)ccc4[C@H]3CC[C@@]21C
active: [13] 18 µM
not listed: [11] | [17]
inactive: all other assays above

CCc1ccc(C(c2ccc(CC)cc2)C(Cl)Cl)cc1
active: [13] 56.5 µM | [19] 12.2 µM | [20] 27.4 µM
not listed: [1] | [4] | [5] | [10] | [11] | [12] | [14]
inactive: all other assays above

O=C(O)C=C(C(F)(F)F)C(F)(F)F
active: [12] 68.2 µM | [13] 1.89 µM and 3.02 µM | [20] 22.4 µM and 8.91 µM
inactive: [2] | [3] | [4] | [16] | [5] | [6] | [7] | [17] | [8] | [9] | [10] | [11] | [12] | [14] | [15] | [18] | [19]

CC(C)=CCCC(C)CCOC(=O)C(C)C (configuration not stated)
not listed: [1] | [10] | [11] | [16] | [18] | [19] | [20]
inactive: all other assays above

CCc1c(Br)c(Br)c(Br)c(Br)c1Br
active: [17] 26.8 µM | [18] 4.73 µM | [19] 20 µM
not listed: [2] | [5] | [10] | [14] | [16]
inactive: all other assays above

O=C(O)C(F)(F)C(F)(F)F
not listed: [1] | [14]
inactive: all other assays above

OCC(F)(F)C(F)(F)C(F)(F)C(F)F
not listed: [1] | [11] | [14] | [17]
inactive: all other assays above

FC(F)(F)C(F)(F)C(F)(F)C(F)(F)C(F)(F)C(F)(F)C(F)(F)C(F)(F)F
not listed: [1] | [10]
inactive: all other assays above

FC(F)(Br)C(F)(F)C(F)(F)C(F)(F)C(F)(F)C(F)(F)Br
not listed: [1] | [5] | [11] | [14]
inactive: all other assays above

c1ccc(-c2ccccc2-c2ccccc2)cc1
inactive: [2] | [3] | [16] | [8] | [9] | [12] | [15]
active: [17] 27.2 µM | [10] 100 µM | [13] 32.9 µM

O=C(O)C(F)(F)C(F)(F)C(F)(F)C(F)(F)C(F)(F)C(F)(F)C(F)(F)C(F)(F)Cl
inactive: [2] | [3] | [4] | [16] | [5] | [6] | [7] | [17] | [8] | [9] | [11] | [12] | [13] | [18] | [19]
active: [3] 82.3 µM | [17] 31.2 µM | [13] 12.7 µM | [14] 50 µM and 57.9 µM | [15] 57.7 µM and 69.5 µM | [18] 54.4 µM | [19] 44.9 µM | [20] 48.7 µM

FC(F)(F)C(F)(F)C(F)(F)C(F)(F)C(F)(F)C(F)(F)CC1CO1 (configuration not stated)
not listed: [1] | [5] | [6] | [14] | [16] | [17]
inactive: all other assays above
